The panel holds about 79,000 compounds, 15% with a hit somewhere; the sample as a whole holds those more often. Values without a mark were called inactive. Calls of active or inactive are those of the source. Cut-off read from the data, not from the text of the source: active = growth inhibition above about 70%; inactive = the rest.
Test: NCI Yeast Anticancer Drug Screen. Data for the bub3 strain (AID 167)
Details: S. cerevisiae bub3 mutant strain, at 5.0 µM (retest, dose inferred, filed as 0.5), stronger effect = higher value
Outline: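 Compounds were applied to a genetically altered yeast strain carrying a cell-cycle control defect. Growth inhibition was scored against vehicle-treated controls.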

Compound | growth inhibition
COc1ccc2nc3cccc([N+](=O)[O-])c3c(NCCNCCN(C)C)c2c1 | -33%
Cc1cccc(/C=N/NC(=S)NC2CCCCC2)n1 | -30%
COC(=O)C(=O)c1c(-c2ccc(Cl)c(Cl)c2)[nH]c2[nH]n(-c3ccccc3)c(=O)c2c1=O | -38%
c1ccc([P+](CCN2Cc3ccccc3C2)(c2ccccc2)c2ccccc2)cc1 | 21%
Cc1cc(C)c2[s+]snc2c1 | -5%
CC(C)(Br)C(=O)/C=C/c1ccccc1 | -16%
Cc1ccc(S(=O)(=O)NC(=O)C2C(=O)CC3(CCCCC3)CC2=O)cc1 | 20%
NC(=S)N1N=C2c3ccccc3CC[C@H]2[C@@H]1c1ccc(Cl)cc1 | 34%
O=[N+]([O-])/C=C/c1cc2ccc3ccccc3c2[nH]1 | 50%
O=C1C(=C2CCCC2)CCC1CN1CCCCC1 (stereo unspecified) | -21%
OC(CC(O)(C(F)(F)F)C(F)(F)F)c1ccc(C(O)CC(O)(C(F)(F)F)C(F)(F)F)cc1 (stereo unspecified) | 15%
COc1cc2c(cc1OC)[C@@H](Nc1ccc(C#N)cc1)C1COC(=O)[C@@H]1C2c1cc(OC)c(O)c(OC)c1 (stereo partly specified) | -54%
O=c1cccccc1[O-].O=c1cccccc1[O-].O=c1cccccc1[O-].[Eu+3] | 8%
O=C1c2ccccc2C(=O)c2sc(Nc3ccccc3Cl)nc21 | 99% (active)
NC(CCCCCCCCCCCCC(N)C(=O)c1ccccc1)C(=O)c1ccccc1 (stereo unspecified) | 4%
CC1=C(C)C(=O)C2=C(OCCO2)C1=O | -22%
c1ccc(-c2cc(C3CO3)c3ccccc3n2)cc1 (stereo unspecified) | 8%
S=C1C(=Nc2ccccc2)N(c2ccccc2)/C(=N\c2ccccn2)N1c1ccccc1 | 0%

Compound | growth inhibition
CCC(OC(C)=O)C1CC(C(C)C)CCC1C (stereo unspecified) | 0%
CC(C)=CCc1c2c(c(O)c3c(=O)c(-c4ccc(O)c(O)c4)coc13)C=CC(C)(C)O2 | 14%
O=C(NC(N1CCN(c2cc3c(cc2F)c(=O)c(C(=O)O)cn3C2CC2)CC1)(C(F)(F)F)C(F)(F)F)c1ccccc1 | -7%
Fc1cc(F)c(F)c(S)c1F | 12%
COc1ccc2cc3c4cc5c(cc4cc[n+]3cc2c1OC)OCO5 | 43%
CCCCCCCCNCCCCCCCC | 74% (active)
Nc1cc(Cl)ccc1Nc1ccccc1 | 20%
O=C(/C(=C/c1ccc(O)cc1)c1ccccc1)c1ccccc1 | 2%
O=Cc1ccccc1C=O | -32%
C1=CCN([B-](c2ccccc2)[C+]2CCCCC2)C=C1 | 1%
CC/C(=C(\c1ccccc1)c1ccc(OCC[N+](C)(C)C)cc1)c1ccccc1 | 22%
O=S(=O)(c1cccc(C(F)(F)F)c1)N1c2ccccc2-n2cccc2C1c1cccnc1 (stereo unspecified) | 25%
Nc1ccc2c(c1)C(=O)c1c(F)cccc1-2 | -60%
CN(C)/C(=N/C(=S)Nc1ccccc1)SCc1ccccc1 | 6%
CCN(CC)C(=S)N/N=C(\C)c1ccccc1O | 95% (active)
CC(C)OC(=O)NNc1cc(Cl)ccc1Cl | 32%
CC(C)CCC[C@@H](C)[C@H]1CC[C@H]2[C@@H]3CC[C@H]4C[C@H](N)CC[C@]4(C)[C@H]3CC[C@]12C | -3%
O=C1c2ccccc2-c2ccc(N=Cc3ccccc3)cc21 | 0%
